Data: the supplement of paper PMC10849652
Of roughly 8,800 targets only a part is listed; those with a hit were picked by preference. About 0.5% of all pairs of compound and target were hits.

Tests used:
Experiment in all cases: log2 fold change, soluble protein after heating vs DMSO (PISA); higher = thermal stabilisation; K562 lysate, 10 uM; active = over 0.2 and 3.5 SD of the protein, either way, in both replicates (recomputed)
lapatinib = compound: CS(=O)(=O)CCNCc1ccc(-c2ccc3ncnc(Nc4ccc(OCc5cccc(F)c5)c(Cl)c4)c3c2)o1 [lapatinib]
Procedure, shortened: (§1)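 K562 pellets were dounce-homogenised in PBS pH 7.4 with 1 mM MgCl2, and the crude extract at 1 mg/mL protein was treated with 10 μM compound for 30 min. Aliquots were heated for 3 min across 48°C-58°C, pooled, and brought to 0.5% NP-40 at 4°C; soluble protein was the supernatant after 21,000xg for 90 min. Soluble protein was quantified by TMTpro 16plex LC-MS/MS with channel sums equalised, and reported as log2 fold change in thermal stability against DMSO controls, with values from duplicates.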

pictilisib = compound: CS(=O)(=O)N1CCN(Cc2cc3nc(-c4cccc5[nH]ncc45)nc(N4CCOCC4)c3s2)CC1 [pictilisib]
Procedure, shortened: as §1

crizotinib = compound: C[C@@H](Oc1cc(-c2cnn(C3CCNCC3)c2)cnc1N)c1c(Cl)ccc(F)c1Cl [crizotinib]
Procedure, shortened: as §1

[1] = compound: C[C@H](C1=CC=C(C=C1)C(=O)NC2=C3C=CNC3=NC=C2)N
Procedure, shortened: as §1

duvelisib = compound: C[C@H](Nc1ncnc2nc[nH]c12)c1cc2cccc(Cl)c2c(=O)n1-c1ccccc1 [duvelisib]
Procedure, shortened: as §1

gandotinib = compound: Cc1cc(Nc2cc(CN3CCOCC3)c3nc(C)c(Cc4ccc(Cl)cc4F)n3n2)n[nH]1 [gandotinib]
Procedure, shortened: as §1

tozasertib = compound: Cc1cc(Nc2cc(N3CCN(C)CC3)nc(Sc3ccc(NC(=O)C4CC4)cc3)n2)n[nH]1 [tozasertib]
Procedure, shortened: as §1

doramapimod = compound: Cc1ccc(-n2nc(C(C)(C)C)cc2NC(=O)Nc2ccc(OCCN3CCOCC3)c3ccccc23)cc1 [doramapimod]
Procedure, shortened: as §1

bafetinib = compound: Cc1ccc(NC(=O)c2ccc(CN3CC[C@H](N(C)C)C3)c(C(F)(F)F)c2)cc1Nc1nccc(-c2cncnc2)n1 [bafetinib]
Procedure, shortened: as §1

[2] = compound: Cc1cccc(CC(=O)N2CCc3c2ccc(-c2cn(C)c4ncnc(N)c24)c3F)n1
Procedure, shortened: as §1

Measured: log2 fold change

SLC38A1 (UniProt Q9H2H9)
inactive: lapatinib -0.008 | pictilisib -0.01 | crizotinib -0.064 | [1] -0.218 | duvelisib 0.048 | gandotinib 0.096 | tozasertib 0.026 | doramapimod -0.009 | bafetinib 0.003 | [2] 0.095

SPG11 (UniProt Q96JI7)
Chain of UniProt Q96JI7 (Q96JI7 whole entry, looked up): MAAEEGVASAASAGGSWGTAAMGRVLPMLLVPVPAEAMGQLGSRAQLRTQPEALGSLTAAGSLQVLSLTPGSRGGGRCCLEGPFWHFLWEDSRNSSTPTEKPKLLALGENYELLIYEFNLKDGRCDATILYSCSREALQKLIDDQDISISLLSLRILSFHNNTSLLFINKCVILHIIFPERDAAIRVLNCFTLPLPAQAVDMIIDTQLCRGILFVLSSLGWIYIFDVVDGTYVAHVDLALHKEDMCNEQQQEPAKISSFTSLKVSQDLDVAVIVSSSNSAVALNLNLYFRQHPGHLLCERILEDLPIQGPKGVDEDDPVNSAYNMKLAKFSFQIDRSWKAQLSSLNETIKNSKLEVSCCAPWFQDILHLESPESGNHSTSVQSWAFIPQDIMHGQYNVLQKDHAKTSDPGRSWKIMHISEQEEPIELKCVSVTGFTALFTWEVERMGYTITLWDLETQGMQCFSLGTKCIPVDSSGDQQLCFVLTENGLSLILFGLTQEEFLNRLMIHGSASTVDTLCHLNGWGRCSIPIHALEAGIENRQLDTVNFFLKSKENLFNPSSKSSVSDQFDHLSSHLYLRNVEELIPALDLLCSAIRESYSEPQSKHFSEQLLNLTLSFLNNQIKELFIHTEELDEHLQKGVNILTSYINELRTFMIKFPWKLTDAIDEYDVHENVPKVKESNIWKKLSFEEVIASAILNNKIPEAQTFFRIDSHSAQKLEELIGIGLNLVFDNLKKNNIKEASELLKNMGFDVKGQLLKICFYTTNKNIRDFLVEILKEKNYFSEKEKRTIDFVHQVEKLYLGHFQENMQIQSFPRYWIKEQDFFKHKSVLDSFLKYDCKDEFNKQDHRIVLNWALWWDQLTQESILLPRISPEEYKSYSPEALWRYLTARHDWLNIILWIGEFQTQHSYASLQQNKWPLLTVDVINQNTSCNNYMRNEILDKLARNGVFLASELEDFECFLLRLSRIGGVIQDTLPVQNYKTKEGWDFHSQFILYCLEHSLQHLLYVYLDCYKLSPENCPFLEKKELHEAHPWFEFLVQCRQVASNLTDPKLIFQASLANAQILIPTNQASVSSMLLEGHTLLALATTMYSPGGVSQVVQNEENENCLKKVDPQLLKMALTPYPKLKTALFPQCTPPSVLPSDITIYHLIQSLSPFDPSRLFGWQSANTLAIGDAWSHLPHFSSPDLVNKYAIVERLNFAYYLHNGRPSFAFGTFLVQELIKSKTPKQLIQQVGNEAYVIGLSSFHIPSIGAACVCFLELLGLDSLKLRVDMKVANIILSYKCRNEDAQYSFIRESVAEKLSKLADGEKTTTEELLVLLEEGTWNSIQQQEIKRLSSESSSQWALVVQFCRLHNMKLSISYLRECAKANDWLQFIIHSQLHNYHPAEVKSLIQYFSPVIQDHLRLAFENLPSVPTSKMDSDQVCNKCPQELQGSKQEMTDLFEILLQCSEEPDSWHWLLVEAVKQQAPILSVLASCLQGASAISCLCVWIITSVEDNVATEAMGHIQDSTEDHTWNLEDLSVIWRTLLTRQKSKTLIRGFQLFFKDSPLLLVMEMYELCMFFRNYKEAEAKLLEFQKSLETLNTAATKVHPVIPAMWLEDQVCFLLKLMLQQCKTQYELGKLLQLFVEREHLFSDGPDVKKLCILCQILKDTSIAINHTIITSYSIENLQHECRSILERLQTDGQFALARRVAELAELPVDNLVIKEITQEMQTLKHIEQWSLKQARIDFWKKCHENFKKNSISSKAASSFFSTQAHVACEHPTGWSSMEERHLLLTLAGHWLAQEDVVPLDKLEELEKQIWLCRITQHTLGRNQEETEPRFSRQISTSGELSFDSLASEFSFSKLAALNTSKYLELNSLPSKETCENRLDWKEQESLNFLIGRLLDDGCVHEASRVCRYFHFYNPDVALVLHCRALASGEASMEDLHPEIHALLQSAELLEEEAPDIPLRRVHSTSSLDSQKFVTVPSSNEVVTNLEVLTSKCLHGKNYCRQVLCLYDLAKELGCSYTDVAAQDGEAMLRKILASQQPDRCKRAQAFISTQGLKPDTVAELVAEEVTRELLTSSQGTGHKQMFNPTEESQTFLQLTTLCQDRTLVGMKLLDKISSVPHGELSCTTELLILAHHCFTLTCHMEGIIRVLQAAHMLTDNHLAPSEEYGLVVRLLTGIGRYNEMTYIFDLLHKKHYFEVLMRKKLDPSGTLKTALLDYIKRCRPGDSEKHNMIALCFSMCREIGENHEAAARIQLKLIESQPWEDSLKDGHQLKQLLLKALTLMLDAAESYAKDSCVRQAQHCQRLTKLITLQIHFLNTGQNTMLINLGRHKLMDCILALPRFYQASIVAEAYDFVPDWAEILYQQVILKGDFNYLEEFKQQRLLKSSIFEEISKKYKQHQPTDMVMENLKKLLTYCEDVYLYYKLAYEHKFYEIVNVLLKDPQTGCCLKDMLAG
inactive: lapatinib -0.163 | pictilisib -0.021 | crizotinib -0.102 | [1] -0.049 | duvelisib 0.048 | gandotinib 0 | tozasertib 0.047 | doramapimod 0.024 | bafetinib 0.138 | [2] -0.009

SFR1 isoform 2 (UniProt Q86XK3)
Chain of UniProt Q86XK3 (Q86XK3 whole entry, looked up): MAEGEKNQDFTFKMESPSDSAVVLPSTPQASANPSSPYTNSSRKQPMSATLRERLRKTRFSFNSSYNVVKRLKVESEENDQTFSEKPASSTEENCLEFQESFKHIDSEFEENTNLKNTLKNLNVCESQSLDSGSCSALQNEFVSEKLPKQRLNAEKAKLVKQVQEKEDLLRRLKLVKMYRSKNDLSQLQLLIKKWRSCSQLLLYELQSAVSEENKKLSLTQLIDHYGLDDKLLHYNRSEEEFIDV
active: [2] 0.261
inactive: lapatinib 0.001 | pictilisib 0.053 | crizotinib 0.006 | [1] 0.09 | duvelisib 0.043 | gandotinib 0.169 | tozasertib -0.002 | doramapimod 0.068 | bafetinib -0.097

SLC27A4 (UniProt Q6P1M0)
Chain of UniProt Q6P1M0 (Q6P1M0 whole entry, looked up): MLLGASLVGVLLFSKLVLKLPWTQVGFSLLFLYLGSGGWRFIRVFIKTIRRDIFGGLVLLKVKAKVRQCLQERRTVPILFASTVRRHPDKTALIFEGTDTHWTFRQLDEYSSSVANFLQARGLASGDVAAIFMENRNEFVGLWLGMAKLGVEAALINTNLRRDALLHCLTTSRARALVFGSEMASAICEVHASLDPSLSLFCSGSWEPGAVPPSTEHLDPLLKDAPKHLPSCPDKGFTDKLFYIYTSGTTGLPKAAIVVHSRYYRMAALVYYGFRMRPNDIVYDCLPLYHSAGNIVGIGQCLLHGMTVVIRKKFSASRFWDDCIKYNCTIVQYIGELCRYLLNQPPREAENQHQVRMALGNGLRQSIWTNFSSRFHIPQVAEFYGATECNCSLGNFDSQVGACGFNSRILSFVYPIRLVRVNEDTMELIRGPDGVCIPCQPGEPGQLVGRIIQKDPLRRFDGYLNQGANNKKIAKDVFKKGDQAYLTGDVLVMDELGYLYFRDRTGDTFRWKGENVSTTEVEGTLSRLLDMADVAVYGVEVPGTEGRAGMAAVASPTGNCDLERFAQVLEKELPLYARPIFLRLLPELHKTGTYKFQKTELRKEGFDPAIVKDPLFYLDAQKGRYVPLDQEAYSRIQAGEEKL
inactive: lapatinib -0.052 | pictilisib -0.005 | crizotinib -0.049 | [1] -0.04 | duvelisib 0.037 | gandotinib 0.095 | tozasertib -0.045 | doramapimod 0.149 | bafetinib -0.057 | [2] 0.052

SPATA5L1 (UniProt Q9BVQ7)
inactive: lapatinib -0.017 | pictilisib 0.011 | crizotinib -0.107 | [1] 0.016 | duvelisib 0.001 | gandotinib -0.076 | tozasertib 0.013 | doramapimod -0.035 | bafetinib -0.001 | [2] 0.049

TAF9 (UniProt Q16594)
inactive: lapatinib -0.06 | pictilisib -0.018 | crizotinib -0.004 | [1] 0.188 | duvelisib 0.084 | gandotinib -0.002 | tozasertib 0.156 | doramapimod 0.001 | bafetinib 0.018 | [2] -0.057

SMARCA4 (UniProt P51532)
inactive: lapatinib -0.029 | pictilisib -0.008 | crizotinib -0.01 | [1] -0.009 | duvelisib -0.003 | gandotinib -0.022 | tozasertib 0.012 | doramapimod 0.008 | bafetinib -0.008 | [2] 0.054

SMIM8 (UniProt Q96KF7)
inactive: lapatinib -0.053 | pictilisib -0.079 | crizotinib -0.041 | [1] -0.146 | duvelisib 0.019 | gandotinib 0.128 | tozasertib -0.038 | doramapimod -0.059 | bafetinib -0.035 | [2] 0.018

SPA17 (UniProt Q15506)
Chain of UniProt Q15506 (Q15506 whole entry, looked up): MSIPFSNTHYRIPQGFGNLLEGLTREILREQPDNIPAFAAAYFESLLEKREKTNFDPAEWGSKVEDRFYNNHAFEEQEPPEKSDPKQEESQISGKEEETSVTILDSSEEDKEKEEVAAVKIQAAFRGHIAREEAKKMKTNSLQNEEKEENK
inactive: lapatinib 0.058 | pictilisib -0.012 | crizotinib 0.019 | duvelisib 0.009 | gandotinib 0.303 | tozasertib -0.022 | doramapimod 0.054 | bafetinib -0.076 | [2] 0.25
active: [1] -0.498

SLC38A10 (UniProt Q9HBR0)
inactive: lapatinib 0.006 | pictilisib -0.069 | crizotinib 0.009 | [1] -0.136 | duvelisib 0.018 | gandotinib 0.068 | tozasertib -0.061 | doramapimod -0.087 | bafetinib -0.044 | [2] 0.091

SNRPD2 (UniProt P62316)
inactive: lapatinib 0.017 | pictilisib -0.01 | crizotinib 0.016 | [1] -0.055 | duvelisib 0.018 | gandotinib 0.057 | tozasertib -0.014 | doramapimod -0.009 | bafetinib 0.078 | [2] 0.052

SNCA (UniProt P37840)
inactive: lapatinib 0.137 | pictilisib -0.014 | crizotinib 0.127 | [1] -0.101 | duvelisib -0.005 | tozasertib 0.016 | doramapimod 0.196 | bafetinib 0.098 | [2] 0.073
active: gandotinib 0.456

SPC25 (UniProt Q9HBM1)
inactive: lapatinib 0.029 | pictilisib 0.029 | crizotinib 0.001 | [1] -0.01 | duvelisib -0.021 | gandotinib -0.007 | tozasertib -0.013 | doramapimod -0.005 | bafetinib -0.031 | [2] 0.011

TARBP1 (UniProt Q13395)
Chain of UniProt Q13395 (Q13395 whole entry, looked up): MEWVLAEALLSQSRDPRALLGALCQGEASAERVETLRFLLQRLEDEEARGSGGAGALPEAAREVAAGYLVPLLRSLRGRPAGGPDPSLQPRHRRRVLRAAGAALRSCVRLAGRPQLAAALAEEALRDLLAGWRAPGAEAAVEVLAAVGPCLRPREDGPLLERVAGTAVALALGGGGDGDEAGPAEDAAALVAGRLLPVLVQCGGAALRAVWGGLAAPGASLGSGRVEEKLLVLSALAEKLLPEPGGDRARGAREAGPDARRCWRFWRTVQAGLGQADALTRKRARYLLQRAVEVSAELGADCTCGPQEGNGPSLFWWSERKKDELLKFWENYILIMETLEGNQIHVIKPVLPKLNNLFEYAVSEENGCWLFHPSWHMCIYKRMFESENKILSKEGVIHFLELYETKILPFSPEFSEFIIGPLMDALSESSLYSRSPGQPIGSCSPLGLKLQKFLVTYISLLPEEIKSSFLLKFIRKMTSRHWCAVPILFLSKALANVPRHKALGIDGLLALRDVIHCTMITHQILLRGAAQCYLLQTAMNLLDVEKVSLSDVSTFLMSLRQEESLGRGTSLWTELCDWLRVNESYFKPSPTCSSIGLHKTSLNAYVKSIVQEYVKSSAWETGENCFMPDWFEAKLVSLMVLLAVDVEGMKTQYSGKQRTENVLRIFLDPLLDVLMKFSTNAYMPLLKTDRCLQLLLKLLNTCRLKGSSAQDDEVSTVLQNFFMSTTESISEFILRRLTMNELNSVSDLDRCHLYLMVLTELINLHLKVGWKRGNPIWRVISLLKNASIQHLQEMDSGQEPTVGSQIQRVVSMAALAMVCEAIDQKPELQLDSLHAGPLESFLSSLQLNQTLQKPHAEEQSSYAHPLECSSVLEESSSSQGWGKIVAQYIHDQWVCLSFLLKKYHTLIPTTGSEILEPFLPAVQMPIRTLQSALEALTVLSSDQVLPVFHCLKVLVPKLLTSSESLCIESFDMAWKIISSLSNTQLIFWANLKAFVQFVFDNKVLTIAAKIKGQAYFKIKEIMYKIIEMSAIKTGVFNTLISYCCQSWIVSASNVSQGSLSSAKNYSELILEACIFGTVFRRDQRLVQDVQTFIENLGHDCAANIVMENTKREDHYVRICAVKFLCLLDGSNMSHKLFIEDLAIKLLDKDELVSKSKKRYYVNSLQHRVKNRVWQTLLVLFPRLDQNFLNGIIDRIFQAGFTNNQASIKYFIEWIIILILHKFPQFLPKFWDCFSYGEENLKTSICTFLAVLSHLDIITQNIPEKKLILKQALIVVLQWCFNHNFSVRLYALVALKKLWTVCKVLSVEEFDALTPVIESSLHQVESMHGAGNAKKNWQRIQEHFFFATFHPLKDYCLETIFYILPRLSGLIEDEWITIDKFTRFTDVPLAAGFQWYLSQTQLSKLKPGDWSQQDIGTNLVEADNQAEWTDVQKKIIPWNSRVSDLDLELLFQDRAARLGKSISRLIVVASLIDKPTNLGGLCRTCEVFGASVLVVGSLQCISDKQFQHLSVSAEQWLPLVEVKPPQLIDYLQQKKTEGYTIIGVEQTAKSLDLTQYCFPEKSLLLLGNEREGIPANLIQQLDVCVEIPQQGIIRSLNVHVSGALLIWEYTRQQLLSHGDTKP
inactive: lapatinib -0.009 | pictilisib 0.007 | crizotinib -0.122 | [1] 0.017 | duvelisib -0.034 | gandotinib -0.124 | tozasertib 0.098 | doramapimod -0.022 | bafetinib -0.044 | [2] 0.079

SLC26A6 (UniProt Q9BXS9)
inactive: lapatinib -0.009 | pictilisib 0.05 | crizotinib -0.023 | [1] 0.016 | duvelisib 0.067 | gandotinib 0.051 | tozasertib 0.047 | doramapimod -0.003 | bafetinib -0.003 | [2] 0.118
